Source: PubChem BioAssay (National Center for Advancing Translational Sciences (NCATS))
ELG1 genotox = qHTS screen for small molecules that induce genotoxicity in human embryonic kidney (HEK293T) cells expressing luciferase-tagged ELG1 | HEK293T ELG1-luciferase reporter, luminescence, 16 h | 330,000 tested, 1.3% active | Potency, µM (titrated, usually from 46 µM), inactives show at the highest dose activity change, positive = activation, hits mostly activators; further: % of control where 0% means no effect; nearly all actives have a fitted effect of over 60% in size
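Reporter readout depends on ELG1 protein level, which increases with genetic stress. After 16 hr compound exposure at 37 °C, luciferase activity was quantified using ONE-Glo.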
Rab9 prom act = qHTS Assay for Rab9 Promoter Activators. Potency, µM (series often up to 9.22 µM), without a hit: at the highest dose activation, negative = inhibition, hits mostly activators. 320,000 tested, 2.8% active. Huh7 Rab9 promoter-luciferase reporter, luminescence, 24 h; further: % of control where 0% means no effect; nearly all actives have a fitted effect of over 60% in size
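Cells were plated at 1500 per well in reduced-serum medium with 10% FBS and left 2 h. Compound in DMSO was then added for 24 h at 37 °C. Reporter signal was read by luminescence after 10 min with luciferase detection reagent.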
SMN2 splice enh = qHTS Assay for Enhancers of SMN2 Splice Variant Expression. HEK293 SMN2-luciferase splicing reporter, luminescence, 30-36 h. Potency, µM (titrated, usually from 46.1 µM), inactives show at the top dose activity change, positive = activation, hits mostly activators. 210,000 tested, 2.8% active; further: % of control where 0% means no effect; nearly all actives have a fitted effect of over 55% in size
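qHTS luciferase splicing reporter: luminescence rises when SMN2 exon 7 is included in transfected HEK293 cells. Compound exposure lasted 30-36 h at 37C, with 4.5 mM final sodium butyrate as control, followed by a ONE-Glo read.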
FLuc counter = qHTS profiling assay for firefly luciferase inhibitor/activator using purifed enzyme and Km concentrations of substrates (counterscreen for miR-21 project). Luciferin 4-monooxygenase (Photinus pyralis), P08659. purified FLuc, Km substrates, luminescence inhibition. Potency, µM (top dose mostly 57.5 µM), inactives show at the highest dose activity change, negative = inhibition, usual class: inhibitors. 360,000 tested, 6.9% active;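 further: plate controls were vehicle for no effect and reference inhibitor for full effect; nearly all actives have a fitted effect of over 55% in size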
Target sequence (P08659 whole entry, looked up): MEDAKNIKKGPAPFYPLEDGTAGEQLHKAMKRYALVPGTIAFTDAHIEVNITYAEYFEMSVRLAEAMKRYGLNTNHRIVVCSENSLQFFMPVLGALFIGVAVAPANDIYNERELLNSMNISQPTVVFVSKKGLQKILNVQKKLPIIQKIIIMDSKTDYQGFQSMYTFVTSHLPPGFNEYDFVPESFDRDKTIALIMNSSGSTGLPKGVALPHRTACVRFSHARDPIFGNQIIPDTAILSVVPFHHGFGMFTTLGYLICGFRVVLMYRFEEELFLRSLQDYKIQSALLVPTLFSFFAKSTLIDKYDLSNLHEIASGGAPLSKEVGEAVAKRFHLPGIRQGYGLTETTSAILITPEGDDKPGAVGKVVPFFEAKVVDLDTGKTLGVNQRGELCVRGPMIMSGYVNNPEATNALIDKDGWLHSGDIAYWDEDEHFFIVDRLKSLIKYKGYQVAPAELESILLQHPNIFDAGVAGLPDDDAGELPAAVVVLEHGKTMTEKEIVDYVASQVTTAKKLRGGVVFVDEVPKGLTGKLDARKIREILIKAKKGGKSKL
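Biochemical qHTS of compounds, final roughly 60 µM downward over six points, against 10 nM purified firefly luciferase using Km concentrations of substrates (10 uM D-luciferin, 10 uM ATP) in Tris acetate pH 7.5 buffer; luminescence output.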
ELG1 DNA repair = qHTS screen for small molecules that inhibit ELG1-dependent DNA repair in human embryonic kidney (HEK293T) cells expressing luciferase-tagged ELG1; HEK293T ELG1-luciferase reporter, luminescence, 16 h; DNA damage induced by 5-fluorouridine; Potency, µM (top dose mostly 46.1 µM), without a hit: top-dose activity change, negative = inhibition, actives largely listed as inhibitors; 330,000 tested, 2.3% active; AID 504467, 2011; further: on the % scale 0 is the no-effect control and ±100 the full control effect; nearly all actives have a fitted effect of over 55% in size
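5-Fluorouridine DNA damage + compound/DMSO, 2,000 cells/well, 16 h, 37 °C/5% CO2. ONE-Glo, 30 min RT, luminescence. Readout = decrease in reporter signal.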
NPC1 prom act = qHTS Assay for NPC1 Promoter Activators; 320,000 tested, 2.4% active; Huh7 NPC1 promoter luciferase reporter, 24 h; Potency, µM (top dose mostly 9.22 µM), for inactives: at the top dose activation, hits mostly activators; further: % of control where 0% means no effect; nearly all actives have a fitted effect of over 60% in size
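NPC1 promoter–luciferase Huh7 cells; 24 h compound; luminescence.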
The depositor's hits bear a star; [ ] = remark or other dose. Hits are enriched below; roughly 9.4% of the tested compounds scored in any of these assays. The call rests on the fitted dose curve; in most records, active means well fitted curve in the direction sought with a large enough effect; inconclusive means small, poorly fitted or top-dose-only effect, or another doubt; inactive means no such curve, though single readings can be large; an effect the other way counts as inactive or inconclusive. Potency means the concentration at half of the fitted maximal effect.

What do the screens show for `O=C(CSc1ncc2c(n1)-c1ccccc1N(Cc1ccc(F)cc1)S2(=O)=O)NCc1ccccc1`?
FLuc counter: 2%

How did CCn1c(O)c(/C=C2\C=Nc3ccccc32)sc1=O do in these assays?
ELG1 genotox: 6.5µM*; Rab9 prom act: 1.4µM*; SMN2 splice enh: 22µM*; FLuc counter: 2.7µM*; ELG1 DNA repair: inconclusive; NPC1 prom act: inconclusive

How did Nc1ncnc2c1ncn2[C@@H]1O[C@H](COP(=O)(O)OP(=O)(O)OC[C@H]2OC(O)[C@H](O)[C@@H]2O)[C@@H](O)[C@H]1O (some centres undefined) do in these assays?
SMN2 splice enh: -7%

What do the screens show for `Cc1c([N+](=O)[O-])cc(C(=O)Nc2ccc(Cc3ccncc3)cc2)cc1[N+](=O)[O-]`?
ELG1 genotox: -11%; Rab9 prom act: -1%; SMN2 splice enh: -46%; FLuc counter: -16%; ELG1 DNA repair: 10µM*; NPC1 prom act: -3%

Results for COc1cccc(C(=O)Nc2cccc(C(=O)OCc3cc(=O)n4nc(C5CC5)sc4n3)c2)c1 ?
FLuc counter: -18%

What do the screens show for `COc1ccc(/C=N/NC(=O)c2cc(C34CC5CC(CC(C5)C3)C4)[nH]n2)cc1OC`?
ELG1 genotox: 3%; Rab9 prom act: -3%; SMN2 splice enh: 5%; FLuc counter: inconclusive; ELG1 DNA repair: inconclusive; NPC1 prom act: -5%

How did CCOc1cc(CN2CCN(c3cccc(C(F)(F)F)c3)CC2)ccc1OC do in these assays?
ELG1 genotox: -13%; Rab9 prom act: -4%; SMN2 splice enh: -5%; FLuc counter: 2%; ELG1 DNA repair: 26µM*; NPC1 prom act: 2%

How did CCCCC(=O)NC(=S)Nc1cccc(C(=O)O)c1 do in these assays?
ELG1 genotox: 9%; Rab9 prom act: 20%; FLuc counter: 24µM*; ELG1 DNA repair: inconclusive; NPC1 prom act: 28%

How did CC1CCCCN1C(=O)c1cccc(NC2=C(Cl)C(=O)N(Cc3ccccc3)C2=O)c1 (centres undefined) do in these assays?
ELG1 genotox: -1%; Rab9 prom act: 0%; FLuc counter: -12%; ELG1 DNA repair: 10µM*; NPC1 prom act: 9%

What do the screens show for `NC(=O)C1(N2CCCCC2)CCN(Cc2ccccc2Cl)CC1`?
ELG1 genotox: 2%; Rab9 prom act: -10%; SMN2 splice enh: -16%; FLuc counter: 7%; ELG1 DNA repair: -6%; NPC1 prom act: 0%

How did O=C(COCC(=O)N/N=C/c1ccccc1F)N/N=C/c1ccccc1F do in these assays?
ELG1 genotox: 1%; Rab9 prom act: 13%; SMN2 splice enh: 8%; FLuc counter: inconclusive; ELG1 DNA repair: 10%; NPC1 prom act: 0%

Results for O=C(O)/C=C\C(=O)Nc1ncn[nH]1 ?
SMN2 splice enh: 3%[9.22 µM]

How did Cc1ccc(C(C)C)c(OCC(=O)OCC(=O)c2c(N)n(C)c(=O)n(C)c2=O)c1 do in these assays?
ELG1 genotox: -2%; Rab9 prom act: 0%; FLuc counter: inconclusive; ELG1 DNA repair: 12%; NPC1 prom act: 1%

How did O=C(Nc1nc(-c2ccc(Br)cc2)ns1)c1ccccc1F do in these assays?
FLuc counter: -12%

Results for CCN(CC)C(=O)CSc1nnc(-c2ccccc2)o1 ?
ELG1 genotox: 16µM*; Rab9 prom act: 3.5µM*; SMN2 splice enh: -16%; FLuc counter: inconclusive; ELG1 DNA repair: inconclusive; NPC1 prom act: inconclusive

Results for O=C(Nc1ncc(Cc2ccccc2)s1)C1CCCO1 (centres undefined) ?
ELG1 genotox: inconclusive; Rab9 prom act: 2.2µM*; SMN2 splice enh: 5µM*; FLuc counter: 4.3µM*; ELG1 DNA repair: inconclusive; NPC1 prom act: 1.1µM*

Results for Cc1ccccc1/C=N/N1CCN(c2ccccc2)CC1 ?
ELG1 genotox: 17%; Rab9 prom act: 17%; SMN2 splice enh: inconclusive; FLuc counter: 17µM*; ELG1 DNA repair: inconclusive; NPC1 prom act: 21%

What do the screens show for `CCOC(=O)Cn1c(=O)n(C2CCCCC2)c2nc(-c3ccc(C(C)C)cc3)nc(C(N)=O)c21`?
FLuc counter: 0%

How did CC1/C=C/C=C/C=C/C=C/C=C/C=C/C=C/C(OC2OC(C)C(O)C(N)C2O)CC2O[C@@](O)(CC(O)CC(O)C(O)CCC(O)CC(O)CC(=O)OC(C)[C@H](C)C1O)CC(O)C2C(=O)O (some centres undefined) do in these assays?
SMN2 splice enh: 2%

What do the screens show for `O=C(Nc1ccccc1Br)N1CCN2CCCCC2C1` (centres undefined)?
FLuc counter: 5%

Results for O=c1cc(C(F)(F)F)[nH]c2ccc(OC(F)(F)F)cc12 ?
ELG1 genotox: -7%; Rab9 prom act: -1%; FLuc counter: 21µM*; ELG1 DNA repair: inconclusive; NPC1 prom act: -4%

Results for CCOC(=O)C1=C(O)/C(=C\c2cccc(OC)c2)N=C1C ?
ELG1 genotox: -1%; Rab9 prom act: 1%; SMN2 splice enh: -11%; FLuc counter: -13%; ELG1 DNA repair: 6%; NPC1 prom act: -3%

Results for COc1cc(/C=N/NC(=O)c2ccc3nc[nH]c3c2)cc(OC)c1OC ?
ELG1 genotox: -4%; Rab9 prom act: -7%; FLuc counter: 12µM*; ELG1 DNA repair: 0%; NPC1 prom act: -10%

How did COc1ccc(NC(=O)/C(C#N)=C\c2ccc(-c3cccc(C(=O)O)c3C)o2)cc1 do in these assays?
ELG1 genotox: -2%; Rab9 prom act: 22%; FLuc counter: 8.5µM*; ELG1 DNA repair: 13%; NPC1 prom act: 7%

How did O=c1c(-c2ccccc2)c(-c2ccccc2)oc2cc(O)cc(O)c12 do in these assays?
ELG1 genotox: 0%; Rab9 prom act: -1%; FLuc counter: -13%; ELG1 DNA repair: -22%; NPC1 prom act: 0%

Results for COc1ccc(NN=Nc2ccc([N+](=O)[O-])cc2)cc1 ?
ELG1 genotox: inconclusive; Rab9 prom act: 3.5µM*; FLuc counter: 2.4µM*; ELG1 DNA repair: inconclusive; NPC1 prom act: inconclusive

How did COc1ccccc1NC(=O)c1cc2c(CO)cnc(C)c2oc1=Nc1cc(OC)c(OC)c(OC)c1 do in these assays?
ELG1 genotox: 1%; Rab9 prom act: 8%; FLuc counter: 1%; ELG1 DNA repair: 1%; NPC1 prom act: -2%

How did CNc1ncnc2c1cnn2-c1ccc(C)c(C)c1 do in these assays?
FLuc counter: 11µM*

What do the screens show for `O=C(CSc1ncn(-c2ccccc2)n1)c1cccs1`?
ELG1 genotox: inconclusive; Rab9 prom act: 1.4µM*; SMN2 splice enh: inconclusive; FLuc counter: 7.6µM*; ELG1 DNA repair: inconclusive; NPC1 prom act: 2.8µM*

What do the screens show for `CCCSC1=C(C#N)C(c2ccc(OC)cc2)C2=C(CC(C)(C)CC2=O)N1` (centres undefined)?
ELG1 genotox: -5%; Rab9 prom act: 0%; SMN2 splice enh: -16%; FLuc counter: -1%; ELG1 DNA repair: -8%; NPC1 prom act: -1%
